# Shown is part of a subset that was picked to be rich in hits.
# DUX4 txn inh = inhibitors of DUX4-driven ZSCAN4 reporter expression, primary screen, 293T cells, Gaussia and Italica luciferase. 293T-iDUX4 ZSCAN4-Gaussia luciferase reporter, 24 h; hits give low values. activity change, negative = inhibition, % (no concentration beside the values). 37,000 compounds, 0.8% hits;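 active means mean inhibition of at least 10% in the main channel, exceeding the control channel by a set limit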;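 further: 0% = median of neutral control wells and -100% = median of positive control wells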
# Numbers without * were called inactive; ! = not active in a repeat.
SMILES,DUX4 txn inh
C/C=C/c1ccc(C2[C@@H]3CN(S(=O)(=O)c4ccc(F)cc4)C[C@H]2N3)cc1 (stereo partly specified),2
CC(=O)N1[C@H](CO)[C@H](c2ccc(-c3cccnc3)cc2)[C@@H]1CNC(=O)C1CC1,-4
C[C@@H]1C(=O)NCCC=CC[C@H](C)Oc2ccccc2C(=O)N1C (mixture of isomers),2
COc1ccccc1-c1ccc(C2[C@@H]3CN(C(=O)c4ccncc4)C[C@H]2N3)cc1 (stereo partly specified),9
Cc1ccccc1-c1ccc([C@@H]2[C@@H](CO)N3C(=O)CN(S(C)(=O)=O)C[C@@H]23)cc1,7
CC(C)(C)S(=O)N1Cc2cc(C(=O)O)nc(-c3cccc(C#CCC4CCCC4)c3)c2[C@@H]1CCO (stereo partly specified),1
OC[C@H]1[C@@H](c2ccc(C#Cc3ccccc3F)cc2)[C@@H]2CN(Cc3cncnc3)CCCCN12,1
CNC[C@H]1Oc2c(NC(=O)CCC(F)(F)F)cccc2C(=O)N([C@H](C)CO)C[C@@H]1C,0
CC(=O)N(C)C[C@@H]1OCc2ccccc2-c2c(n(C)c3ccccc23)C(=O)N([C@@H](C)CO)C[C@H]1C,17
CO[C@@H]1CN(C)C(=O)c2ccc(NC(=O)c3ccccc3)cc2OC[C@@H](C)N(C(=O)C2CC2)C[C@H]1C,1
O=S(=O)(c1ccc(F)cc1)N1[C@@H]2CNC[C@H]1C2c1ccc(-c2cccnc2)cc1 (stereo partly specified),5
COCC(=O)N1CC2(C1)[C@@H](c1ccc(C3=CCCC3)cc1)[C@H](CO)N2C(=O)COC,4
CC(=O)N1Cc2cc(C(=O)NCC(F)(F)F)nc(-c3cccc(-c4cncnc4)c3)c2[C@H]1CCO,4
COc1ccc(CN2CC3(CCN(C(=O)C4CCOCC4)CC3)c3c(n(C)c4cc(OC)ccc34)[C@@H]2CO)cc1,4
O=C(C[C@@H]1C[C@H]2c3cc(NC(=O)Nc4ccccc4F)ccc3O[C@H]2[C@@H](CO)O1)NCCc1ccccc1,-22*
COc1ccc(-c2ccc(C3[C@@H]4CN(C(=O)c5cnccn5)C[C@H]3N4)cc2)cc1 (stereo partly specified),-32*
COCC(=O)N1CC2(C1)CN(Cc1ccccc1Cl)[C@H](CO)c1[nH]c3cc(OC)ccc3c12,-5
Cc1ccccc1-c1ccc([C@@H]2[C@@H](CO)N3CCCCN(S(=O)(=O)Cc4ccccc4)C[C@H]23)cc1,-45*
N#Cc1cccc(-c2ccc3c(c2)[C@H]2[C@H](CCN2Cc2ccncc2)[C@@H](CO)N3)c1,-47*
COc1ccc(CN(C)C[C@@H]2OCCCC[C@@H](C)Oc3ccc(NS(C)(=O)=O)cc3C(=O)N([C@H](C)CO)C[C@H]2C)cc1,3
OC[C@@H]1[C@@H](c2ccc(C#Cc3ccccc3F)cc2)[C@@H]2CN(Cc3cncnc3)CCCCN12,-4
